Compound activity: PubChem, Broad Institute
Rows were chosen to be rich in hits. Some 1.8% of all compounds tested hit in one or more screens of this group.
ERp5 inh – ERp5 (human) disulfide isomerase inhibition | 350,000 compounds, 0.05% hits | AID 651711 | Q15084 | ERp5 insulin aggregation, absorbance 650 nm, 90 min | inhibition, % at 9.99 µM;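 active = mean replicate inhibition above about 25%, with every replicate also reaching it, limit read from the data, passing the limit was not always enough; inconclusive = only one of those two criteria met; inactive = neither criterion met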
PDI inh – PDI (human) enzyme inhibition; AID 588391; inhibition, % at 10 µM; P07237; PDI insulin aggregation turbidity, A650, 90 min; 350,000 compounds, 0.052% hits;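 active = mean inhibition across replicates of 30% or more, whatever share of single replicates reach that level; inconclusive = mean inhibition below 30% while every single replicate reaches 30%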
Target sequence (P07237 whole entry, looked up): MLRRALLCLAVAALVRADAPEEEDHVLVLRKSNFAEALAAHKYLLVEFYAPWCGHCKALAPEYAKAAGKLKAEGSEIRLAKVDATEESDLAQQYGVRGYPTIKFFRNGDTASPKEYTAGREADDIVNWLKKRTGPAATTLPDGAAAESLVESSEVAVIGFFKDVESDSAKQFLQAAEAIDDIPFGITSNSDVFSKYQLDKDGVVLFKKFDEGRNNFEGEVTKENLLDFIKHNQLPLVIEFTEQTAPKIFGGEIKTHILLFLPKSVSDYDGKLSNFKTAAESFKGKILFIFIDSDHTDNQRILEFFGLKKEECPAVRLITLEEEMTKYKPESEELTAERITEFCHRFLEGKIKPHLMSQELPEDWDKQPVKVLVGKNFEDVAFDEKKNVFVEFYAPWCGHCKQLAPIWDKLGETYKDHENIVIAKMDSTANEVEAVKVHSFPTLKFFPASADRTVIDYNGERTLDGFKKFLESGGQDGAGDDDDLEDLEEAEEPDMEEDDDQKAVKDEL
DENV2 CPE rescue – inhibitors of DENV2 cytopathic effect | CPE inhibition, % at 9.99 µM | 350,000 compounds, 1.7% hits | DENV2-infected cells, cytopathic effect rescue, plate reader; in the data active = CPE inhibition above about 20%, passing the limit was not always enough; inconclusive = no clear call, values can overlap the other calls; tested in BHK-21 cells;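 also: 0% = median of neutral control wells and 100% = median of positive control wells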
ERAP1 HTS inh – blocks human ERAP1 aminopeptidase activity; Q9NZ08; recombinant ERAP1, Leu-AMC fluorescence, 60 min; inhibition, % at 10.7 µM; 340,000 compounds, 0.15% hits;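 active = mean replicate inhibition of at least 30%, or all replicates individually reaching that 30% level; inactive = mean below 30% and not every replicate reaching it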;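 also: 0% = neutral control wells and 100% = L-leucinethiol positive control wells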
AF4-AF9 inh – blocks AF4 peptide binding to human AF9; P42568; AlphaScreen, biotin-AF4 peptide binding to FLAG-AF9; inhibition, % at 10 µM; 350,000 compounds, 0.47% hits;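 active = every replicate reaching a set inhibition limit, whatever the replicate mean, cut at about 25% in these data; inconclusive = mean inhibition reaches that limit but some replicates miss it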;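 also: 0% = plate neutral control median and 100% = total signal loss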
Active calls of the source: *; ? = inconclusive; . = not tested or not shown; ! = a repeat was not active.

SMILES | ERp5 inh | PDI inh | DENV2 CPE rescue | ERAP1 HTS inh | AF4-AF9 inh
COc1ccc(NC(=O)N[C@H]2CC[C@H](CCn3cc(-c4ccccc4)nn3)O[C@@H]2CO)cc1 | 2 | . | 37* | 2 | 4
CCCN(C)C[C@@H]1Oc2cc(C#CCC(C)C)ccc2S(=O)(=O)N([C@H](C)CO)C[C@@H]1C | 2 | . | 34* | 3 | 5
COc1ccc(NC(=O)CN(C)C(=O)c2ccccc2CCc2ccccc2)cc1 | 5 | -2 | 2 | -3 | 1
CCCNC(=O)[C@H]1[C@H](CO)[C@H]2Cn3c(ccc(/C=C/c4ccccc4)c3=O)[C@@H]1N2C(C)=O | 71* | . | 11 | 0 | -2
Cc1cc(F)ccc1-c1cc(C(=O)NCc2ccc(C(F)(F)F)cc2)[nH]n1 | -3 | 6 | 7 | -1 | -4
COc1ccc(CN(C)C[C@@H]2Oc3ccc(NC(=O)Nc4c(C)noc4C)cc3CC(=O)N([C@H](C)CO)C[C@@H]2C)cc1 | -3 | . | 41* | 1 | -4
S=C(SSC(=S)N1CCOCC1)N1CCOCC1 | -1 | . | 24* | 12 | 7
CN(CCCC1CCCC1)C(=O)CCc1nnc(-c2ccccc2)o1 | 0 | 5 | 9 | -1 | 48*
C[C@H]1CN([C@@H](C)CO)C(=O)c2cccc(NC(=O)CCCCCC(=O)Nc3ccccc3N)c2O[C@H]1CN(C)S(=O)(=O)c1cccs1 | 2 | . | 55* | 0 | -2
CCc1cc(Cn2nc(-c3ccccc3)cc2C(=O)NCC2CC2)on1 | -3 | 4 | 48* | . | -3
COc1ccc(CC(=O)NNC(=O)CN(C)S(=O)(=O)c2ccc(Cl)cc2)cc1OC | 3 | -9 | -2 | -1 | -1
CC(=O)OCCCN(C)CC/C=C1/c2ccccc2CSc2ccccc21 | 9 | 0 | 43* | -4 | 6
COc1ccc2c3c(n(C)c2c1)[C@@H](CO)NCC31CCN(C(=O)Nc2ccccc2F)CC1 | 3 | . | -2 | 1 | 12
Cc1ccccc1Nc1c(-c2ccccn2)nc2c(C)cccn12 | 1 | -2 | -4 | . | 34*
C[C@H](O)C#Cc1ccc2c(c1)O[C@H](CN(C)C(=O)C1CC1)[C@@H](C)CN([C@@H](C)CO)S2(=O)=O | -2 | . | 57* | 2 | -3
CN1c2ccc(-c3ccc(F)cc3)cc2[C@@H]2[C@@H](CCN2C(=O)Cc2ccccn2)[C@@H]1CO | 2 | . | ? | 0 | 5
CC(C)NC(=O)N1CC(=O)N2[C@@H](CO)[C@@H](c3ccc(C#CCN(C)C)cc3)[C@@H]2C1 | 4 | . | 11 | -3 | -2
O=C(NCCS(=O)(=O)N1CCN(c2ccccc2)CC1)C1CCCC1 | -2 | -12 | ? | 1 | -9
CCC(=O)N1CC2(C1)[C@@H](c1ccccc1)[C@@H](CO)N2CC1CC1 | 4 | . | -4 | 2 | -3
Cc1ccc(C(=O)c2ncc[nH]2)cc1 | 5 | 2 | 52* | -3 | 2
CCNC(=O)C[C@@H]1CC[C@@H]2[C@H](COc3ccc(NC(=O)Cc4ccccc4)cc3C(=O)N2C)O1 | -3 | . | 27* | -1 | -1
Cc1ccc(NC(=O)Cn2cccc2C2=NC(c3ccccc3)CO2)cc1C (configuration not stated) | -1 | -1 | 103* | 0 | -1
Cc1ccc(Nc2nc(-c3sc(N)nc3C)cs2)cc1 | 2 | -4 | 47* | 3 | 13
C[C@@H]1CN([C@H](C)CO)C(=O)c2cc(NS(=O)(=O)c3cn(C)cn3)ccc2O[C@@H](C)CCCCO[C@H]1CN(C)S(=O)(=O)c1cccs1 | 5 | . | 28* | 0 | 0
CN(C)C(=O)CSc1nnc([C@H](Cc2c[nH]c3ccccc23)NC(=O)OC(C)(C)C)o1 | . | 45* | . | . | .
SMILES | ERp5 inh | PDI inh | DENV2 CPE rescue | ERAP1 HTS inh | AF4-AF9 inh
C[C@@H]1CN([C@@H](C)CO)S(=O)(=O)c2ccc(-c3cccc(C#N)c3)cc2O[C@H]1CN(C)C(=O)c1ccc(F)cc1 | -2 | . | 8 | -2 | 0
CC(C)n1ncc2c(C(=O)Nc3ccc(S(C)(=O)=O)cc3)cc(C3CC3)nc21 | -2 | -3 | -10 | -4 | 1
C[C@H](NC(=O)[C@@H]1[C@@H](CO)[C@@H]2Cn3c(cccc3=O)[C@@H]2N1Cc1cccnc1)c1ccccc1 | -1 | . | 41* | -3 | 0
C[C@@H]1CN([C@H](C)CO)S(=O)(=O)c2ccc(Br)cc2O[C@@H]1CN(C)C(=O)CN1CCOCC1 | 3 | 0 | 55*! | 5 | -5
O=C(NCCOc1ccccc1)C1CCC(=O)N(CCc2ccccn2)C1 (configuration not stated) | 2 | -7 | 2 | -2 | 1
COc1cc(-c2cnc3c(NC=O)cc(-c4ccc(N5CCN(C)CC5)cc4)cn23)cc(OC)c1OC | 0 | 13 | 6 | -5 | 18
Cc1ccc(S(=O)(=O)Nc2ccc3c(c2)CC(=O)N([C@@H](C)CO)C[C@@H](C)[C@H](CN(C)Cc2ccc4c(c2)OCO4)O3)cc1 | 0 | . | -2 | -1 | 14
CCNC(=O)C[C@@H]1CC[C@@H](NS(=O)(=O)c2ccc(C)cc2)[C@@H](CO)O1 | 1 | . | 2 | -1 | 0
CCCNC(=O)Nc1ccc2c(c1)C(=O)N(C)C[C@H](OC)[C@H](C)CN(Cc1cncnc1)[C@H](C)CO2 | -2 | . | 53* | -1 | -2
N#Cc1c(Cl)cccc1N1CCSCC1 | 2 | . | 36* | -8 | -4
CCCNC(=O)[C@H]1[C@H](CO)[C@H]2Cn3c(cccc3=O)[C@@H]1N2CCC(F)(F)F | -2 | . | 20* | 0 | -2
CCC(=O)N1Cc2cc(C(=O)NCC(F)(F)F)nc(-c3cccc(-c4cncnc4)c3)c2[C@@H]1CCO | 1 | . | 1 | . | -14
